{
  "source": "PubChem BioAssay AID1645882",
  "about": "(National Center for Advancing Translational Sciences (NCATS), 2021)",
  "note": "Several values for one entry are separate records, joined by “and”; a condition that tells them apart may be missing. Equal entries are not always repeated. Hit rate of the full screen: of about 16,000 compounds, about 120 (0.75%) were called active. Inconclusive results (about 4%) are left out. Calls come from the whole dose curve; as a rule, active = well fitted inhibition curve with a large enough effect; inconclusive = small, poorly fitted or top-dose-only effect; inactive = no such curve, though single readings can be large or run the other way. Shown is part of a subset that was picked to be rich in actives. Some structures have more than one record in an assay (separate samples or runs), and their calls can disagree. Potency is the fitted concentration of half-maximal effect.",
  "data": [
    {"target": "Rap guanine nucleotide exchange factor 3 (Homo sapiens) (UniProt O95398)", "sequence (O95398 whole entry, looked up)": "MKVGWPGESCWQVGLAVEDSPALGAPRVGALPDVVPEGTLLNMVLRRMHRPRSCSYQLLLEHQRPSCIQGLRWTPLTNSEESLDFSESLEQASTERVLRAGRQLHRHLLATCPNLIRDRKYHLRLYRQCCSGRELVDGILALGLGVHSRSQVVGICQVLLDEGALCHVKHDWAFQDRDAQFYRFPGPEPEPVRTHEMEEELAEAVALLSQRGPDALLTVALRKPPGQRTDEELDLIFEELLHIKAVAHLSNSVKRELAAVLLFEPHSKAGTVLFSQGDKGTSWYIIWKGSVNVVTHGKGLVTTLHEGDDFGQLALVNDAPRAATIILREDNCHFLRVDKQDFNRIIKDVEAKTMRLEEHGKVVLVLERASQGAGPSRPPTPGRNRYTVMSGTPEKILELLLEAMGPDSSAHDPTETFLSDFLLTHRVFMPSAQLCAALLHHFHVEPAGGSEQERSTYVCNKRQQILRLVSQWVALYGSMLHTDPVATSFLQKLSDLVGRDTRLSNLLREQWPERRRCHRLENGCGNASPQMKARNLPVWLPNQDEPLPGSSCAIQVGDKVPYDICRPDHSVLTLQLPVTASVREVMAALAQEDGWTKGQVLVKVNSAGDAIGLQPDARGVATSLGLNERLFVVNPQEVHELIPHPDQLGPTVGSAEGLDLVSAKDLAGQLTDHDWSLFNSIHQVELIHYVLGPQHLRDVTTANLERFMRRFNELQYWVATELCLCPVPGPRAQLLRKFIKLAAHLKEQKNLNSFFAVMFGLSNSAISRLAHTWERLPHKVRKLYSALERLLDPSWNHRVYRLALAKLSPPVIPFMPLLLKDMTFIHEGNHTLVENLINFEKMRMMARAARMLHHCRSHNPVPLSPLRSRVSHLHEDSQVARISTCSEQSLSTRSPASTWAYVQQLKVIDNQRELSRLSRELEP", "assay": "Validation qHTS for antagonist of cAMP-regulated guanine nucleotide exchange factor 3 (EPAC1); note: nearly all actives have a fitted effect of over 75% in size;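 for activity change, negative = inhibition: plate controls were DMSO for no effect and ATA control for full effect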", "settings": "EPAC1 Rap1B-BODIPY-GDP exchange, fluorescence; series mostly up to 150 µM; activity change, negative = inhibition: at the top concentration", "summary_of_the_method": "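Nucleotide exchange followed as fluorescence loss when BODIPY-GDP leaves Rap1B (480 nm excitation, 540 nm emission), read at 5 min intervals over 30 min. Reaction: 100 nM EPAC1, 250 nM RAP1B-BODIPY-GDP, 50 uM GDP; ATA and DMSO define normalization.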", "values": [
      {"smiles": "OC(c1ccc2c(c1)CN(Cc1c[nH]c3ccccc13)CCO2)c1ccccn1", "note": "(configuration not stated)", "activity change, negative = inhibition": "8.66% (inactive)"},
      {"smiles": "CCCCCCCCCCCC[N+](C)(C)Cc1ccccc1", "activity change, negative = inhibition": "0.907% (inactive)"},
      {"smiles": "O=c1cc(-c2ccc(O)c(O)c2)oc2cccc(O)c12", "activity change, negative = inhibition": "-20.1% (inactive)"},
      {"smiles": "c1ccc(Cc2nnc3n2CCN(Cc2cnc(-c4ccccc4)s2)CC3)cc1", "activity change, negative = inhibition": "20.3% (inactive)"},
      {"smiles": "C[C@H](NC(=O)/C(C#N)=C/c1ccc(O)c(O)c1)c1ccccc1", "Potency": "89.1 µM (active) and inactive"},
      {"smiles": "COc1cc(O)c2c(=O)c(O)c(-c3ccc(O)c(O)c3)oc2c1", "activity change, negative = inhibition": "-14.1% (inactive)"},
      {"smiles": "O=C(Nc1ccc(S(=O)(=O)N2CCOCC2)cc1)c1cc(Cl)ccc1NS(=O)(=O)c1ccc(Cl)s1", "Potency": "112 µM (active)"},
      {"smiles": "N[C@@H](Cc1ccc(O)c(I)c1)C(=O)O", "activity change, negative = inhibition": "-7.65% [at 75.8 µM] (inactive)"},
      {"smiles": "CCCCCCCCCCCCC[N+](C)(C)Cc1ccccc1", "activity change, negative = inhibition": "0.354% (inactive)"},
      {"smiles": "Cc1ccc(C(=O)Nc2ccc(S(=O)(=O)O)c3cc(S(=O)(=O)O)cc(S(=O)(=O)O)c23)cc1NC(=O)c1cccc(NC(=O)Nc2cccc(C(=O)Nc3cc(C(=O)Nc4ccc(S(=O)(=O)O)c5cc(S(=O)(=O)O)cc(S(=O)(=O)O)c45)ccc3C)c2)c1", "activity change, negative = inhibition": "-22% [at 75.8 µM] (inactive)"},
      {"smiles": "COc1ccc(-c2nc3cnc(N(C)C)nc3n(C)c2=O)cc1", "activity change, negative = inhibition": "17% (inactive)"},
      {"smiles": "FC(F)(F)c1ccccc1-c1cncnc1NCCc1cnc[nH]1", "activity change, negative = inhibition": "3.78% (inactive)"},
      {"smiles": "Cc1nc(N=Nc2ccc(S(=O)(=O)O)cc2S(=O)(=O)O)c(COP(=O)(O)O)c(C=O)c1O", "Potency": "inactive and 12.6 µM (active)"},
      {"smiles": "O=C(NCc1cccnc1)[C@@H]1CC=C[C@@H]2CCN(Cc3ccc(Cl)c(Cl)c3)C(=O)[C@@H]21", "Potency": "inactive"},
      {"smiles": "O=C1Nc2ccc(I)cc2/C1=C/c1cc(Br)c(O)c(Br)c1", "Potency": "89.1 µM (active) and 79.4 µM (active) and inactive"},
      {"smiles": "COc1ccc(OC)c(-c2ccnc(-n3ncc(C(=O)N(C)CCc4ccccn4)c3C)n2)c1", "activity change, negative = inhibition": "18.1% (inactive)"},
      {"smiles": "O=C(Nc1ccc(C(=O)Nc2ccc(C(=O)Nc3ccc(S(=O)(=O)O)c4cc(S(=O)(=O)O)cc(S(=O)(=O)O)c34)cc2)cc1)Nc1ccc(C(=O)Nc2ccc(C(=O)Nc3ccc(S(=O)(=O)O)c4cc(S(=O)(=O)O)cc(S(=O)(=O)O)c34)cc2)cc1", "Potency": "39.8 µM (active) and 8.91 µM (active)"},
      {"smiles": "O=c1c(O)c(-c2ccc(O)c(O)c2)oc2cc(O)cc(O)c12", "Potency": "inactive and 79.4 µM (active)"},
      {"smiles": "COc1c(O)cc2c(=O)oc3c(OC)c(O)cc4c(=O)oc1c2c34", "activity change, negative = inhibition": "-29.8% (inactive)"},
      {"smiles": "CCCCCCCCCCCCN1[C@@H](CC(=O)OC)c2cc(C(F)(F)F)ccc2S1(=O)=O", "activity change, negative = inhibition": "-0.938% (inactive)"},
      {"smiles": "CCCc1c(OCCCOc2ccc(OCC(=O)O)cc2)ccc(C(C)=O)c1O", "activity change, negative = inhibition": "-6.37% [at 75.8 µM] (inactive)"},
      {"smiles": "COc1ccc(C(=O)C[n+]2ccccc2Cl)cc1", "activity change, negative = inhibition": "7.36% (inactive)"},
      {"smiles": "CC1CC[C@@]2(C(=O)O)CCC3(C)C(=CCC4[C@]5(C)CC(O)C(O)[C@](C)(CO)C5C(O)C[C@@]43C)C2C1C", "note": "(some centres not stated)", "activity change, negative = inhibition": "-17.8% (inactive)"},
      {"smiles": "Oc1ccc(C2Oc3cc(O)cc(O)c3CC2O)cc1", "note": "(configuration not stated)", "activity change, negative = inhibition": "2.55% (inactive)"},
      {"smiles": "Cn1cccc1C(=O)N1CCC[C@@]2(CCN(c3cccc(-c4ccccc4)c3)C2)C1", "Potency": "inactive"},
      {"smiles": "O=c1oc2c(O)c(O)cc3c(=O)oc4c(O)c(O)cc1c4c23", "Potency": "inactive and 25.1 µM (active)"},
      {"smiles": "COc1cc(=O)n2c(c1C(=O)N(C)Cc1ccsc1)CCN(Cc1c(C)nc3sccn13)CC2", "activity change, negative = inhibition": "6.92% (inactive)"},
      {"smiles": "Cc1nc(N=Nc2ccc(C(=O)O)cc2)c(COP(=O)(O)O)c(C=O)c1O", "activity change, negative = inhibition": "-0.558% [at 75.8 µM] (inactive)"},
      {"smiles": "O=C(Nc1ccc(/C=C/c2ccc(NC(=O)c3cc(S(=O)(=O)O)c4cccnc4c3O)cc2S(=O)(=O)O)c(S(=O)(=O)O)c1)c1cc(S(=O)(=O)O)c2cccnc2c1O", "Potency": "44.7 µM (active)"},
      {"smiles": "COc1ccc(CNc2nc(-c3ccccc3OC)nc3ccccc23)c(OC)c1", "activity change, negative = inhibition": "-2.83% (inactive)"},
      {"smiles": "C/C(N[C@@H]1CSCC1O)=C1/C(=O)CC2[C@@H]1C2(C)C", "note": "(some centres not stated)", "activity change, negative = inhibition": "8.88% (inactive)"},
      {"smiles": "COc1ccc(-c2nc3cnc(Nc4ccccc4)nc3n(Cc3cccs3)c2=O)cc1", "activity change, negative = inhibition": "-3.69% (inactive)"},
      {"smiles": "c1cncc(CNc2nc(-c3ccc4c(c3)OCO4)nc3ccccc23)c1", "activity change, negative = inhibition": "-1.58% (inactive)"},
      {"smiles": "Cc1cc(-c2ccnc(-n3ncc(C(=O)NCCc4cccnc4)c3C)n2)c(C)s1", "activity change, negative = inhibition": "6.29% (inactive)"},
      {"smiles": "Oc1cc(O)c2c(c1)OC(c1cc(O)c(O)c(O)c1)C(O)C2", "note": "(configuration not stated)", "activity change, negative = inhibition": "-8.05% (inactive)"},
      {"smiles": "Nc1ncnc2c1nc(Br)n2C1OC2COP(=O)(O)O[C@@H]2C1O", "note": "(some centres not stated)", "Potency": "0.708 µM (active)"},
      {"smiles": "Nc1nc2c(nc(Sc3ccc(Cl)cc3)n2C2OC(CO)C(O)C2O)c(=O)[nH]1", "note": "(configuration not stated)", "Potency": "inactive"}
    ]}
  ]
}
